# Data published in PubChem BioAssay (NCATS).
# Where “and” joins values, the source holds several entries; their conditions need not be identical. Identical values can stand only once. Results filed as inconclusive are left out. A call without a number means that no potency is given here. Calls of active or inactive are those of the source. Calls come from the whole dose curve; as a rule, active = well fitted cell-killing curve with a large enough effect; inconclusive = small, poorly fitted or top-dose-only effect; inactive = flat fitted curve, though single readings scatter. Non-standard residues stand in square brackets, D forms with d. Residues, ends and D or L forms follow the SMILES beside them. Peptide text beside a SMILES is read from it. *: point of attachment. Sta = CC(C)C[C@H](N)[C@@H](O)CC(=O)O; Isovaleryl = CC(C)CC(=O)*
# Assay: qHTS of pediatric cancer cell lines to identify multiple opportunities for drug repurposing: Primary screen for TC32 cells (AID 1347089); note: nearly all actives have a fitted effect of over 60% in size
# Conditions: TC32 Ewing sarcoma viability, CellTiter-Glo luminescence, 48 h; series mostly up to 45.8 µM
# Summary of the method: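 qHTS, TC32, 48 h drug treatment, CellTiter-Glo luminescence as a proxy for metabolically active cells; primary top concentration 46 µM (MIPE 11-pt, NPC 8-pt); confirmatory 11-pt.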
row,Compound,Potency
1,Clc1ccc(C(Cn2ccnc2)OCc2c(Cl)cccc2Cl)c(Cl)c1 (configuration not stated),inactive
2,C[Se]CCC(N)C(=O)O (configuration not stated),inactive
3,Nc1ccc(S(N)(=O)=O)cc1,inactive
4,CC1=C(C)C(=O)C(C(CCCCCC(=O)O)c2ccccc2)=C(C)C1=O (configuration not stated),inactive
5,O=C(NCCO[N+](=O)[O-])c1cccnc1,inactive
6,CCC1=C(C)CN(C(=O)NCCc2ccc(S(=O)(=O)NC(=O)NC3CCC(C)CC3)cc2)C1=O (configuration not stated),inactive
7,COc1cc2c(N3CCN(C(=O)Nc4ccc(OC(C)C)cc4)CC3)ncnc2cc1OCCCN1CCCCC1,inactive
8,COC(=O)C1=C(C)NC(C)=C(C(=O)OCCCN2CCC(c3ccccc3)(c3ccccc3)CC2)C1c1cccc([N+](=O)[O-])c1 (configuration not stated),inactive
9,CN(C)c1ccc(O)c2c1C[C@H]1C[C@H]3[C@H](N(C)C)C(=O)C(C(N)=O)=C(O)[C@@]3(O)C(=O)C1=C2O,inactive
10,Cc1ccc(C)c(OCCCC(C)(C)C(=O)O)c1,inactive
11,Cc1cc(=O)c2c(O)c3c(O)cc(=O)c4c3c3c(cc(O)c1c23)C(C)(C)C=4O,inactive
12,CC(C)CC(=O)N[C@H](C(=O)N[C@H](C(=O)N[C@@H](CC(C)C)[C@@H](O)CC(=O)N[C@@H](C)C(=O)N[C@@H](CC(C)C)[C@@H](O)CC(=O)O)C(C)C)C(C)C (Isovaleryl-VV[Sta]A[Sta]-OH),inactive
13,N=C(N)c1ccc2cc(OC(=O)c3ccc(N=C(N)N)cc3)ccc2c1,inactive
14,Cc1ccc(S(=O)(=O)NC(=O)NN2CC3CCCC3C2)cc1 (configuration not stated),inactive
15,Cn1c(NCCN(CCO)CCCc2ccc([N+](=O)[O-])cc2)cc(=O)n(C)c1=O,inactive
16,Nc1cc(C(Cl)=C(Cl)Cl)c(S(N)(=O)=O)cc1S(N)(=O)=O,inactive
17,NC(=O)Cc1cccc(C(=O)c2ccccc2)c1N,inactive
18,O=C(O)CCNC(=O)c1ccc(N=Nc2ccc(O)c(C(=O)O)c2)cc1,inactive
19,COC(=O)[C@H](Cc1ccccc1)NC(=O)[C@@H](N)CC(=O)O (H-Asp-Phe-OMe),inactive
20,C[C@H](Cn1cnc2c(N)ncnc21)OCP(=O)(O)O,inactive
21,Nc1ncn([C@H]2C[C@H](O)[C@@H](CO)O2)c(=O)n1,inactive
22,O=C(NC(Cc1cc(=O)[nH]c2ccccc12)C(=O)O)c1ccc(Cl)cc1 (configuration not stated),inactive
23,COc1c2occc2cc2ccc(=O)oc12,inactive
24,CN(c1nccc(=O)[nH]1)C1CCN(c2nc3ccccc3n2Cc2ccc(F)cc2)CC1,inactive
25,CCCc1cc(=O)[nH]c(=S)[nH]1,inactive
26,CN1CCC(=C2c3ccccc3CCc3sccc32)CC1,inactive
27,CNC[C@@H](O)[C@@H](O)[C@H](O)[C@H](O)CO,inactive
28,COC(=O)N[C@H](C(=O)N[C@@H](Cc1ccccc1)[C@@H](O)CN(Cc1ccc(-c2ccccn2)cc1)NC(=O)[C@@H](NC(=O)OC)C(C)(C)C)C(C)(C)C,inactive

# Assay: qHTS of pediatric cancer cell lines to identify multiple opportunities for drug repurposing: Primary screen for DAOY cells (AID 1347090); note: nearly all actives have a fitted effect of over 55% in size; note: potency is the fitted concentration of half-maximal effect
# Conditions: DAOY medulloblastoma viability, CellTiter-Glo luminescence, 48 h; series mostly up to 46 µM
# Summary of the method: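 Viability measured as metabolically active cells via CellTiter-Glo luminescence following 48 hours of compound exposure, 11-point dilutions in confirmatory testing. 500-1,000 cells/well plated 5 hours before dosing; controls were DMSO and 2.3 µM bortezomib.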
row,Compound,Potency
1,Cc1nc(-c2ccc(OCC(C)C)c(C#N)c2)sc1C(=O)O,inactive
2,O=C(CS(=O)Cc1ccco1)NCC=CCOc1cc(CN2CCCCC2)ccn1 (configuration not stated),inactive
3,Cc1c(C(=O)NN2CCCCC2)nn(-c2ccc(Cl)cc2Cl)c1-c1ccc(Cl)cc1,inactive
4,Cc1cc2c(s1)Nc1ccccc1N=C2N1CCN(C)CC1,inactive
5,CCCCc1ccc2nc(NC(=O)OC)[nH]c2c1,26.6 nM (active)
6,CC(C)c1ccc2oc3nc(N)c(C(=O)O)cc3c(=O)c2c1,inactive
7,COCCCOc1ccnc(CS(=O)c2nc3ccccc3[nH]2)c1C (configuration not stated),inactive
8,N=C(N=C(N)N)N1CCOCC1,inactive
9,Nc1cccc2c1CN(C1CCC(=O)NC1=O)C2=O (configuration not stated),inactive
10,CN(C)[C@@H](CCOc1cccc2ccccc12)c1ccccc1,inactive
11,CN(C)c1ccc2nc3ccc(=[N+](C)C)cc-3sc2c1,2.35 µM (active) and 6.68 µM (active)
12,Clc1ccc(C(Cn2ccnc2)OCc2c(Cl)cccc2Cl)c(Cl)c1 (configuration not stated),inactive
13,C[Se]CCC(N)C(=O)O (configuration not stated),inactive
14,Nc1ccc(S(N)(=O)=O)cc1,inactive
15,CC1=C(C)C(=O)C(C(CCCCCC(=O)O)c2ccccc2)=C(C)C1=O (configuration not stated),inactive
16,O=C(NCCO[N+](=O)[O-])c1cccnc1,inactive
17,CCC1=C(C)CN(C(=O)NCCc2ccc(S(=O)(=O)NC(=O)NC3CCC(C)CC3)cc2)C1=O (configuration not stated),inactive
18,COc1cc2c(N3CCN(C(=O)Nc4ccc(OC(C)C)cc4)CC3)ncnc2cc1OCCCN1CCCCC1,inactive
19,COC(=O)C1=C(C)NC(C)=C(C(=O)OCCCN2CCC(c3ccccc3)(c3ccccc3)CC2)C1c1cccc([N+](=O)[O-])c1 (configuration not stated),inactive
20,CN(C)c1ccc(O)c2c1C[C@H]1C[C@H]3[C@H](N(C)C)C(=O)C(C(N)=O)=C(O)[C@@]3(O)C(=O)C1=C2O,inactive

row,Compound,Potency
1,Cc1ccc(C)c(OCCCC(C)(C)C(=O)O)c1,inactive
2,Cc1cc(=O)c2c(O)c3c(O)cc(=O)c4c3c3c(cc(O)c1c23)C(C)(C)C=4O,1.16 µM (active) and 18.7 µM (active)
3,CC(C)CC(=O)N[C@H](C(=O)N[C@H](C(=O)N[C@@H](CC(C)C)[C@@H](O)CC(=O)N[C@@H](C)C(=O)N[C@@H](CC(C)C)[C@@H](O)CC(=O)O)C(C)C)C(C)C (Isovaleryl-VV[Sta]A[Sta]-OH),inactive
4,N=C(N)c1ccc2cc(OC(=O)c3ccc(N=C(N)N)cc3)ccc2c1,inactive
5,Cc1ccc(S(=O)(=O)NC(=O)NN2CC3CCCC3C2)cc1 (configuration not stated),inactive
6,Cn1c(NCCN(CCO)CCCc2ccc([N+](=O)[O-])cc2)cc(=O)n(C)c1=O,inactive
7,Nc1cc(C(Cl)=C(Cl)Cl)c(S(N)(=O)=O)cc1S(N)(=O)=O,inactive
8,NC(=O)Cc1cccc(C(=O)c2ccccc2)c1N,inactive
9,O=C(O)CCNC(=O)c1ccc(N=Nc2ccc(O)c(C(=O)O)c2)cc1,inactive
10,COC(=O)[C@H](Cc1ccccc1)NC(=O)[C@@H](N)CC(=O)O (H-Asp-Phe-OMe),inactive
11,C[C@H](Cn1cnc2c(N)ncnc21)OCP(=O)(O)O,inactive
12,Nc1ncn([C@H]2C[C@H](O)[C@@H](CO)O2)c(=O)n1,inactive
13,O=C(NC(Cc1cc(=O)[nH]c2ccccc12)C(=O)O)c1ccc(Cl)cc1 (configuration not stated),inactive
14,COc1c2occc2cc2ccc(=O)oc12,inactive
15,CN(c1nccc(=O)[nH]1)C1CCN(c2nc3ccccc3n2Cc2ccc(F)cc2)CC1,inactive
16,CCCc1cc(=O)[nH]c(=S)[nH]1,inactive
17,CN1CCC(=C2c3ccccc3CCc3sccc32)CC1,inactive
18,CNC[C@@H](O)[C@@H](O)[C@H](O)[C@H](O)CO,inactive
19,COC(=O)N[C@H](C(=O)N[C@@H](Cc1ccccc1)[C@@H](O)CN(Cc1ccc(-c2ccccn2)cc1)NC(=O)[C@@H](NC(=O)OC)C(C)(C)C)C(C)(C)C,inactive
